Data taken from PMC4336329 (PLoS ONE, 2015).
Among all 310,000 compounds or so, about 14,000 (4.5%) showed an effect of 50% or more. The effect is printed as a negative number. For the sample, strong results were picked, then their nearest neighbours and some compounds at random.

Biological target: human ether-à-go-go-related gene (hERG) potassium channel (human, UniProt Q12809)
Assay: primary screen, population patch clamp on CHO cells stably expressing hERG; higher = less effect of the substance
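Further: peak tail current of the secondary pulse compared with the same well before compound.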

Sequence of human ether-à-go-go-related gene (hERG) potassium channel (Q12809 whole entry, looked up): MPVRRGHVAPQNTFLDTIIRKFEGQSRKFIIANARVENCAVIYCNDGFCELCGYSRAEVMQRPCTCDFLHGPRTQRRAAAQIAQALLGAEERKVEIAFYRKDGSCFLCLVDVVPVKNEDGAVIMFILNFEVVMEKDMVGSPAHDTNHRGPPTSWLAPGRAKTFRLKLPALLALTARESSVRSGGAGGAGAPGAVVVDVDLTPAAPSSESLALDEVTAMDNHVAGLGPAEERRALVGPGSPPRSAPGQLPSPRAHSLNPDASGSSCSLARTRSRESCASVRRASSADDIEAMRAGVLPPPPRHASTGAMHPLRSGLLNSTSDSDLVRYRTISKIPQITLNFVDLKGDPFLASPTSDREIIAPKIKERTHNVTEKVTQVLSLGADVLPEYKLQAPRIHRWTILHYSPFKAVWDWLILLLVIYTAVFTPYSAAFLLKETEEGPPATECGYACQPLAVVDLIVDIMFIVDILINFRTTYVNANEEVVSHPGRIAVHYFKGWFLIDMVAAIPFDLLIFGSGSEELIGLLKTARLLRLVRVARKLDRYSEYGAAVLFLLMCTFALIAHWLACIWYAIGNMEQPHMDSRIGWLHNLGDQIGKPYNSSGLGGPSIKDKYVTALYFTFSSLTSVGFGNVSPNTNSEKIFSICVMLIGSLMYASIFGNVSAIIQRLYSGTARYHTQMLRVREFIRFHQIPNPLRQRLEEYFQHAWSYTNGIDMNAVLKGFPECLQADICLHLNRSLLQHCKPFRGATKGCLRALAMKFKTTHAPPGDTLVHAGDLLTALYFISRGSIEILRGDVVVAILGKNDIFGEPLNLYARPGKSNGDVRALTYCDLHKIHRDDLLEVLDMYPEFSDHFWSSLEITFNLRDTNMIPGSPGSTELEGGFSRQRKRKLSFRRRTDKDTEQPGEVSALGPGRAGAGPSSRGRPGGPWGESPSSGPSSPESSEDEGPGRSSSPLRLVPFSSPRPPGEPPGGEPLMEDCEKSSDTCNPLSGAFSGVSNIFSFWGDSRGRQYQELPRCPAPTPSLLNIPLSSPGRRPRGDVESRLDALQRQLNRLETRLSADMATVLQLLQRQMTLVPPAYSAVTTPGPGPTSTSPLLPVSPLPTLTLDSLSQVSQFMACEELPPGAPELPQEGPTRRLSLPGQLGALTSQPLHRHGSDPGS

| SMILES | hERG current change (%, negative = inhibition) at 10uM |
| --- | --- |
| COc1ccc(CN2CCC(C(=O)Nc3ccc(Oc4ccccc4)nc3)CC2)cc1F | -71.6% |
| CCc1ccc(NC(=O)c2cnn(-c3ccccc3)c2C)cc1 | 2.7% |
| CCN(CC)S(=O)(=O)c1ccc(N2CCOCC2)c(NC(=O)CC2OC(=O)c3ccccc32)c1 (centres unmarked) | -26% |
| COCCN1CCN(C(=O)c2ccc3c(c2)S(=O)(=O)c2ccccc2C3=O)CC1 | -1.17% |
| C=C(C)CNc1cc(S(=O)(=O)N2CCOCC2)ccc1Oc1ccccc1 | -21.3% |
| CC1CC(C)CN(C(=S)Nc2ccc(OC(F)F)cc2)C1 (centres unmarked) | -36.6% |
| O=C(CSc1nc2ccccc2c(=O)n1CC1CCCO1)N1CCN(c2ccccc2)CC1 (centres unmarked) | -73.4% |
| O=[N+]([O-])c1ccc(S(=O)(=O)NCC(c2cccnc2)N2CCOCC2)cc1 (centres unmarked) | -22% |
| O=C(NCc1ccc(-c2csnn2)cc1)C1CC1 | 7.09% |
| CN1CCN(c2nc3c(c(=O)[nH]c(=O)n3C)n2Cc2cccc3ccccc23)CC1 | -27.6% |
| CN(C)CCn1c(=N)n(CC(O)c2ccc(Cl)c(Cl)c2)c2ccccc21.Cl (centres unmarked) | -66.1% |
| COc1ccc(C2=Nn3c(nnc3-c3ccncc3)SC2)cc1OC | -70.8% |
| CCOC(=O)N1N=C(c2ccccc2)CC1(O)C(C)(F)F (centres unmarked) | 12.1% |
| CN(Cc1ccccc1)C(=O)c1cc2ccccc2o1 | -23% |
| CC(C)CCN(Cc1ccco1)S(=O)(=O)c1ccc(-c2ccc(=O)[nH]n2)s1 | -0.664% |
| CS(=O)(=O)Nc1ccccc1C(=O)NCc1ccco1 | -2.03% |
| CN(C)S(=O)(=O)N1CCN(CC(=O)Nc2ccc(F)cc2)CC1 | -69.7% |
| Cn1cc(-c2ccccc2C(=O)O)c(=O)c2cc(Cl)ccc21 | 20.9% |
| Cc1ccccc1NCC(=O)N/N=C/c1c(C)c(C(=O)c2ccc(Cl)cc2)n2ccccc12 | -4.11% |
| CCCCc1c(C)nn(-c2nnc3c4ccccc4n(C)c3n2)c1C | -4.7% |
| CCN1C(=O)N[C@@H](c2ccccc2)[C@H](C(=O)OC)[C@H]1C | -6.4% |
| Cc1cccc(Cn2c(SCCN3CCOCC3)nc3c2c(=O)n(C)c(=O)n3C)c1 | -26.2% |
| O=C(NCC(c1ccco1)N1CCCC1)c1cccc(NS(=O)(=O)c2ccccc2)c1 (centres unmarked) | -5.9% |
| O=C(OCc1cc(Cl)ccc1OC(F)F)c1cncc(Br)c1 | 5.33% |
| O=C(Nc1ccc(F)cc1F)C1CCCN(c2ncnc3c2nc2n3CCCCC2)C1 (centres unmarked) | -62% |
| CC(=O)c1ccc2c(c1)OCO2 | 16.1% |
| COc1ccc(NC(=O)CC2(CC(=O)O)CCCC2)cn1 | 16.7% |

| SMILES | hERG current change (%, negative = inhibition) at 10uM |
| --- | --- |
| Cc1cc(N/N=C/c2ccccc2O)c2ccccc2n1 | -72.5% |
| CCCNC(=O)C(Cc1ccc(OC)cc1)NC(=O)c1ccc(C#N)cc1 (centres unmarked) | -50.7% |
| O=C(COC(=O)CNC(=O)c1ccccc1Cl)Nc1ncc(C(F)(F)F)cc1Cl | -1.76% |
| O=C(NCCCO)C(=O)NCC(c1ccc2c(c1)OCO2)N1CCN(c2ccc(F)cc2)CC1 (centres unmarked) | -41.4% |
| CCc1ccc(NC(=O)COC(=O)CCCC2=NS(=O)(=O)c3ccccc3N2)cc1 | -1.3% |
| CCCCCc1cc(=O)oc2c(C(CCN3CCCCC3)c3cc(OC)c(OC)c(OC)c3)c(OC)cc(OC)c12 (centres unmarked) | -74.6% |
| O=C(COC(=O)c1cc(S(=O)(=O)N2CCOCC2)ccc1F)Nc1ccc(Cl)cn1 | -37.4% |
| O=C(CSc1nc(C2CC2)nc2sc3c(c12)CCCC3)NCc1ccco1 | -6.99% |
| CCOC(=O)c1c(NC(=O)CSc2nnc(CNc3ccc(OC)cc3)n2C)sc(C)c1C | -21.7% |
| Cn1c(SCC(=O)NCc2ccco2)nc2ccccc2c1=O | -23.6% |
| COC(=O)c1c(NC(=O)CSc2nnc(Cn3nnc4ccccc43)n2C)sc(C)c1C | -62.7% |
| COc1ccc(NC(=O)c2cccc(C#N)c2)cc1NS(=O)(=O)c1ccc(F)cc1 | 8.63% |
| CCC(=O)N1N=C(c2cccs2)CC1c1ccc(OC)cc1 (centres unmarked) | 15.9% |
| O=C(c1ccco1)N1CCN(C(=O)c2ccc(-c3ccccc3Cl)o2)CC1 | -67.6% |
| CCCCNC(=O)CCn1nc(-c2ccc(Cl)cc2)ccc1=O | -23.4% |
| CCC(CC)c1nnc(NC(=O)c2cc(-c3ccccc3)nc3ccccc23)s1 | 9.31% |
| O=C(Cn1cccc1)N1CCN(C(c2ccccc2)c2ccccc2)CC1 | -3.68% |
| CC(C)CCN1CCN(Cc2ccc(C#CCCO)cc2)CC1CCO (centres unmarked) | -6.37% |
| COc1cc(Cl)c(C)cc1Nc1ncccn1 | 4.73% |
| CCC(C)(C)C1CCC2(CC1)NC(=O)N(CC(=O)NCCc1c[nH]c3ccccc13)C2=O (centres unmarked) | -20.3% |
| COc1ccccc1N(C)S(=O)(=O)c1ccc(Cl)c(C(=O)Nc2ccncc2)c1 | -73.4% |
| CCCC(OC(=O)CC1Sc2ccccc2NC1=O)C(=O)NCc1ccco1 (centres unmarked) | -13.8% |
| O=C(O)c1cccc(-n2c(-c3cnccn3)n[nH]c2=S)c1 | 20.4% |
| C=CCN(C(=O)C1CC(=O)N(C2CCCC2)C1)c1nc(-c2ccc(S(C)(=O)=O)cc2)cs1 (centres unmarked) | -47.1% |
| Cc1cccc(OCC(=O)Nc2ccc3c(c2)nc(CCN2CCN(C)CC2)n3C)c1 | -37.1% |
| Cc1ccc(S(=O)(=O)/N=C(\Sc2ccccc2)c2ccccc2)cc1 | 14.1% |
